Results published in ChEMBL document CHEMBL4513216, “Probing the Open Global Health Chemical Diversity Library for Multistage-Active Starting Points for Next-Generation Antimalarials” (ACS Infect Dis, 2020).
The campaign covered roughly 69,000 compounds. About 8,600 (12%) showed an effect of 50% or more. The full list was thinned out, with strong results kept by preference.

These molecules were tested on Plasmodium berghei (assay: Screen against P. berghei liver stage (PbLuc), transformed with Luciferase, at 10uM). Settings: tested at 10 uM.
Format: functional, HepG2
Molecule `O=C1C[C@@H]2CC[C@H](CN1)N2C(=O)CCc1ccccc1` has an INHIBITION of 11.2%.
Work on `CNS(=O)(=O)c1cccc(C(C)NCc2ccccc2OC)c1` (stereo unspecified) yielded an INHIBITION of -9.93%.
`CN1CCCN(c2nccc(-c3cc(C(=O)O)ccn3)n2)CC1` showed an INHIBITION of 41.4%.
Molecule `CCCn1ncc(-c2ccnc(NC3CC(C)(C)NC(C)(C)C3)n2)c1C` has an INHIBITION of 80.1%.
`Cc1ccc(CN2CCN(C(=O)c3ccccc3O)C(C)C2=O)cc1` (stereo unspecified) gave an INHIBITION of 37.6%.
`COc1ccc(C)cc1CNC(=O)C1=NN(c2ccccc2)C(=O)CN1` was tested, and the INHIBITION was -174%.
Work on `CCN(C)c1nccc(N2CCN[C@H]3CS(=O)(=O)C[C@H]32)n1` yielded an INHIBITION of 40.9%.
Molecule `Cc1nc2cc(=O)[nH]n2c(C)c1CC(=O)NCc1ccoc1` has an INHIBITION of 15.465%.
In the case of `CN(CCNc1cc(N2CCCC2CO)ncn1)Cc1ccccc1` (stereo unspecified), the INHIBITION is reported as -21.2%.
`CCN(CC)CC(=O)N1CCN(CCc2ccncc2)CC1` gave an INHIBITION of 52.6%.
For `CC(C)=CCN1CCN(Cc2cc(C)n[nH]2)CC1CCO` (stereo unspecified), the INHIBITION was 26.6%.
`CCOCC1CN(C(=O)N(C)C)Cc2nnn(CC3CC3)c21` (stereo unspecified) showed an INHIBITION of -3.51%.
`Cc1ccc(C(=O)Oc2cc(=O)n3cccc(C)c3n2)cc1` showed an INHIBITION of 59.8%.
Molecule `Cn1cnc(C(=O)N2CC3(CCN(S(=O)(=O)c4ccccc4)C3)C2)c1` has an INHIBITION of -4.02%.
For `COc1c(C)cnc(CN2CCOC(Cn3nc(C)cc3C)C2)c1C` (stereo unspecified), the INHIBITION was -21.7%.
`CN(Cc1csc(-c2cccs2)n1)C(=O)CCn1ccccc1=O` showed an INHIBITION of -33%.
`COCC1CN(C(=O)c2ccnnc2)Cc2ncnn2C1` (stereo unspecified) gave an INHIBITION of -41.6%.
`Cn1cccc1C(=O)NCc1cn2c(n1)CN(C(=O)c1ccsc1)CC2` gave an INHIBITION of 61.1%.
With `CC(C)(NS(C)(=O)=O)c1nc(-c2ccc(F)c(F)c2)no1` the INHIBITION was -7.02%.
Work on `Cc1nc(NS(=O)(=O)c2ccc(F)c(Br)c2)no1` yielded an INHIBITION of 10.6%.
In the case of `COCc1cccc(S(=O)(=O)Nc2ncc(C)s2)c1`, the INHIBITION is reported as 14.2%.
In the case of `Cc1nc(C(C)NC(=O)c2cn(CCC3CCCCC3)nn2)n[nH]1` (stereo unspecified), the INHIBITION is reported as 5.75%.
With `Cc1cc(S(C)(=O)=O)c(C)c(S(=O)(=O)N2CCCC(C)C2)c1` (stereo unspecified) the INHIBITION was 63%.
`COCc1cc(CNC(=O)c2cccc3c2OCC3)n[nH]1` was tested, and the INHIBITION was 14.6%.
In the case of `Cc1noc(C2CCCN(C(=O)c3cc(Cl)cn3C)C2)n1` (stereo unspecified), the INHIBITION is reported as 46.4%.
`O=C(O)[C@]12CCCN(Cc3ccncc3)C[C@H]1CN(c1ncccn1)C2` showed an INHIBITION of -20.1%.
In the case of `CN(C)[C@H]1CCCCN(Cc2cnc(NCc3ccccc3)nc2)C1`, the INHIBITION is reported as 57.5%.
In the case of `CCOC1CCN(C(=O)NCc2ccc(CN3CCOCC3)cc2)CC1`, the INHIBITION is reported as 61.8%.
With `Cc1ccnc(NC(=O)C2CCN(CCCn3ccnc3)CC2)c1` the INHIBITION was 61.9%.
`CCn1cc(CN(C)S(=O)(=O)c2ccc(C)c(C)c2)cn1` showed an INHIBITION of 10.1%.
`CCC(O)CN1CCN(C(=O)c2cnc3n[nH]c(C)c3c2)CC1` (stereo unspecified) was tested, and the INHIBITION was 12.7%.
For `COc1cccc2cc(CNC(=O)N3CCS(=O)(=O)CC3)oc12`, the INHIBITION was 23.5%.
`C=Cc1ccc(C(=O)N2CCCC(Nc3ccccc3)C2)cc1` (stereo unspecified) was tested, and the INHIBITION was 50.3%.
With `Cc1cnc(N2CCC(c3ccncc3)CC2)nc1-c1ccnn1C` the INHIBITION was 68%.
In the case of `CCc1ccc(CNC(=O)NC(C)CN2CCOCC2)s1` (stereo unspecified), the INHIBITION is reported as -3.95%.
For `Cc1nc(CN2C(=O)CCC23CCN(Cc2ccoc2)CC3)cs1`, the INHIBITION was -30%.
Molecule `CO[C@@H]1CN(c2ccccc2)S(=O)(=O)[C@@]12CCN(C(=O)N(C)C)C2` has an INHIBITION of 51.7%.
Molecule `CCOCCCNC(=O)Cc1cccs1` has an INHIBITION of 30.8%.
Molecule `CCc1nc2n(n1)CCCC2NC(=O)Nc1cc(OC)ccc1C` (stereo unspecified) has an INHIBITION of 13.5%.
In the case of `COc1ncccc1C(=O)N1C[C@@H]2COC[C@]2(CN(C)C)C1`, the INHIBITION is reported as -35.2%.
For `Cc1nn(C)c(Cl)c1S(=O)(=O)N(C)C`, the INHIBITION was 12.3%.
`Cc1ccc([C@@H]2CN(S(=O)(=O)Cc3ccccc3)C[C@H]2N(C)C)cc1` was tested, and the INHIBITION was 55.2%.
`CN(C)CCNC(=O)c1sc2ccccc2c1C1CCC(CN)CC1` (stereo unspecified) was tested, and the INHIBITION was -77.3%.
`CC(O)CNCc1c(C(C)C)nn(C)c1N1CCOCC1` (stereo unspecified) showed an INHIBITION of 3.8%.
`O=C1CC(c2ccc(F)cc2)c2cnn(C3CCCC3)c2N1` (stereo unspecified) gave an INHIBITION of 70.2%.
Work on `CN(C)c1ccccc1CN1CCC(N2CCCC2=O)CC1` yielded an INHIBITION of 25.2%.
`c1cnc(-c2noc(C3CN(Cc4ccc5c(c4)CCO5)C3)n2)cn1` was tested, and the INHIBITION was 58.5%.
In the case of `CCc1nnc(SCC(=O)N2C[C@H]3CC[C@@H](C2)N(CC=C(C)C)C3)[nH]1`, the INHIBITION is reported as 26.7%.
`CCCN1CCN(S(=O)(=O)c2ccccc2OC)[C@H]2CS(=O)(=O)C[C@H]21` showed an INHIBITION of 65.7%.
Molecule `Cc1ccc(N2CC[C@@H]3O[C@@H](c4ccncn4)C[C@H]3C2)nn1` has an INHIBITION of 37.8%.
In the case of `Cn1cc(-c2nc(CN3CCOC(Cn4cncn4)C3)cs2)cn1` (stereo unspecified), the INHIBITION is reported as 26.5%.
With `Cc1c(CN2CCCC(C(=O)CCc3ccccc3)C2)cc(C#N)n1C` (stereo unspecified) the INHIBITION was 19.4%.
For `C1CC(N2Cc3nnn(CC4CC4)c3C(COCC3CC3)C2)C1` (stereo unspecified), the INHIBITION was 67.3%.
Work on `CCC(C(=O)NCc1cc(N2CCOCC2)ncn1)n1cccn1` (stereo unspecified) yielded an INHIBITION of 36.7%.
Work on `CCN(C)c1ncnc2c1CCN(Cc1ccc(OC)cc1)CC2` yielded an INHIBITION of 34.1%.
For `Cc1c(C2CCCN(C(=O)c3ccncc3)C2)n2c(nc1=O)CCC2` (stereo unspecified), the INHIBITION was 20.8%.
Work on `COc1cc(C2SCC(=O)Nc3[nH]ncc32)cc2c1OCO2` (stereo unspecified) yielded an INHIBITION of 30.2%.
Molecule `O=C(CCc1ccc(Cl)s1)NCc1nnc2n1CCCCC2` has an INHIBITION of 5.9%.
`CC(=O)NCC(=O)N1CCc2c(CN(C)C)nn(C(C)C)c2C1` showed an INHIBITION of 34.9%.
Work on `O[C@H]1CN(CCCOc2ccccc2F)CC[C@@]12CCCO2` yielded an INHIBITION of 6.485%.
With `CCCn1nc2c(cc1=O)CN(Cc1nc(C)c(C)o1)CC2` the INHIBITION was 14.1%.
Molecule `CN1CCCN(Cn2nc(-c3ccccc3F)ccc2=O)CC1` has an INHIBITION of 18.2%.
For `O=C(c1ccccc1)N1CC[C@H]2C[C@@H](c3nnc(C4CC4)o3)O[C@@H]2C1`, the INHIBITION was 38.5%.
Molecule `CC(C)(N)C(=O)N1CCCC(C(=O)c2ccc(C(C)(C)C)cc2)C1` (stereo unspecified) has an INHIBITION of 36.8%.
With `Cc1noc(C)c1-c1cccc(CC2CCN(C(=O)c3cc[nH]n3)C2)n1` (stereo unspecified) the INHIBITION was 46.1%.
In the case of `Cc1cc(C2CCCN(Cc3cccnc3)C2)n[nH]1` (stereo unspecified), the INHIBITION is reported as 59.1%.
Work on `Cc1nc(-c2cccc(C(=O)O)c2)cc(C2CCN(C(C)C)C2)n1` (stereo unspecified) yielded an INHIBITION of 0.0932%.
For `CC(NC(=O)Cc1cccs1)c1nnc2n1CCC2` (stereo unspecified), the INHIBITION was -12.2%.
For `CN1C(=O)CC(c2ccccc2)C12CCN(CC1CCOCC1)CC2` (stereo unspecified), the INHIBITION was -7.28%.
In the case of `O=C1NCC[C@]12CN(Cc1cccnc1)C[C@H]2c1ccccc1`, the INHIBITION is reported as -3.77%.
In the case of `CCc1noc(C(C)N2CCN(c3ncnc4sccc34)CC2)n1` (stereo unspecified), the INHIBITION is reported as 61.7%.
Work on `O=C(COc1ccccc1)NCCNC(=O)c1scnc1Cl` yielded an INHIBITION of 23.5%.
`CCN1CCOC(CNCc2ccc(C)s2)C1` (stereo unspecified) showed an INHIBITION of 73.6%.
Molecule `Cc1c(C(=O)N2CCC(O)(CN(C)C)C2)c2ccccc2n1C` (stereo unspecified) has an INHIBITION of 35.2%.
`CCOC1CCN(C(=O)c2csc(S(N)(=O)=O)c2)CC1` showed an INHIBITION of 62.4%.
With `Cn1ncc2c(=O)[nH]c(CN3CCCc4cc(F)ccc43)nc21` the INHIBITION was 31.7%.
Work on `CC(C)CNC(=O)[C@H]1C[C@H]2CN(C(=O)NCC3CCCCC3)C[C@@H]1O2` yielded an INHIBITION of -41.9%.
`CCN1C(=O)[C@]2(CC[C@@H]3CN(C(=O)Nc4ccc(F)cc4)C[C@@H]32)N=C1C` showed an INHIBITION of 22.2%.
In the case of `CCN(CC)C(=O)Cn1cc(C(=O)NCCCc2scnc2C)nn1`, the INHIBITION is reported as 56.3%.
`CCN(C)c1ncnc2c1CCN(C(=O)Cc1ccccn1)CC2` showed an INHIBITION of 34.4%.
For `c1ccc(OC[C@@H]2CCC[C@@]23CNCCO3)nc1`, the INHIBITION was 31.3%.
`CN(C)c1ncc(CN2CCCC(Nc3ccc4c(c3)OCCO4)C2)s1` (stereo unspecified) gave an INHIBITION of -0.217%.
With `Cc1nc(Nc2ncccn2)cc(C2CN(C(=O)c3cccnc3)C2)n1` the INHIBITION was 37.6%.
`O=C1CCCC2=Nc3nonc3NC(c3ccccc3F)C12` (stereo unspecified) showed an INHIBITION of 12.3%.
`CCC(C)NC(=O)c1cc(Br)c2c(c1)OCCO2` (stereo unspecified) showed an INHIBITION of 23.5%.
Molecule `CN1CCN(Cc2cccnc2)C(=O)C12CCN(Cc1ccco1)CC2` has an INHIBITION of 32.1%.
For `CN1CCN(Cc2n[nH]c(=O)n2CC2CCCCC2)CC1`, the INHIBITION was 70.3%.
With `O=C(NC1CC1)N1C[C@@H]2CCN(C(=O)c3cscn3)[C@@H]2C1` the INHIBITION was -1.28%.
In the case of `NC(=O)C1CCCN(Cc2c(-c3ccco3)[nH]c3ncccc23)C1` (stereo unspecified), the INHIBITION is reported as 61.4%.
For `COc1cc(C(=O)N2CCCS2(=O)=O)ccc1OC(C)C`, the INHIBITION was 66.7%.
For `O=C(CN1CCCS1(=O)=O)Nc1ccc(OC2CCCC2)c(Cl)c1`, the INHIBITION was -6.94%.
`OCC1(Cc2ccc(Cl)cc2)CCN(Cc2ccccc2O)CC1` showed an INHIBITION of 14.6%.
With `CCc1noc(CNc2cc(F)ccc2OCC2CCCO2)n1` (stereo unspecified) the INHIBITION was 1.81%.
Molecule `COC[C@]1(O)CCN(Cc2ccc(N(C)C)nc2)CC1(C)C` has an INHIBITION of 22.6%.
`Cc1ncsc1C(=O)NCc1ccc(-c2n[nH]cc2C(=O)N(C)C)cc1` was tested, and the INHIBITION was -3.05%.
Work on `Cc1ccc(C)c(CC(=O)NC2(C#N)CCOCC2)c1` yielded an INHIBITION of 20.4%.
`CN(C)Cc1nn(C)c2c1CN(C(=O)c1ccc[nH]1)C2` showed an INHIBITION of -4.02%.
`COCCCS(=O)(=O)N1CCN(c2cccc(O)c2)CC1` was tested, and the INHIBITION was 14.6%.
With `CC(C)Nc1cc(N2CCCC3(CN(C)C(=O)O3)C2)ncn1` (stereo unspecified) the INHIBITION was 17.4%.
For `O=C(c1ccccn1)N1CCC2(COc3ncccc3S(=O)(=O)N2)C1` (stereo unspecified), the INHIBITION was 67.3%.
`O=C(NCc1nnc2n1CCCCC2)N1CCC2(CCCCC2)C1` gave an INHIBITION of 47.9%.
`CN(Cc1nnc2n1CCC2)C(=O)c1ccc2c(c1)OCCCO2` gave an INHIBITION of 26.4%.
`CC(C)CNC(=O)N1CC[C@@H]2CN(Cc3cccnc3)S(=O)(=O)[C@@H]2CC1` was tested, and the INHIBITION was 32.1%.
Molecule `c1ccc(N2CCC3(COCCN(c4ncccn4)C3)C2)nc1` (stereo unspecified) has an INHIBITION of 38.5%.
In the case of `O=S(=O)(C1CC1)N1CCO[C@H]2[C@@H](Oc3cccnc3)CC[C@@H]21`, the INHIBITION is reported as 37.1%.
With `CC(C)(C)CC(=O)NCC(=O)Nc1ccn(Cc2ccncc2)n1` the INHIBITION was -12.4%.
